Experimental data taken from the supplement of paper PMC11732987, “Enantioselective OTUD7B fragment discovery through chemoproteomics screening and high-throughput optimisation” (Communications Chemistry, 2025).

Columns and labels:
Test in all cases: log2 ratio of Biotin-Ahx-Ub-VS probe labelling (fragment/DMSO); higher = less target engagement (more negative = stronger competition), active = hit call of the paper (q ≤ 0.05, log2 ratio ≤ -1)
Conditions in all cases: compound concentration: 200 uM; treatment time: 3 h
OTUD6B = molecular target: T1, OTUD6B (UniProt Q8N6M0)
T1 sequence (whole entry): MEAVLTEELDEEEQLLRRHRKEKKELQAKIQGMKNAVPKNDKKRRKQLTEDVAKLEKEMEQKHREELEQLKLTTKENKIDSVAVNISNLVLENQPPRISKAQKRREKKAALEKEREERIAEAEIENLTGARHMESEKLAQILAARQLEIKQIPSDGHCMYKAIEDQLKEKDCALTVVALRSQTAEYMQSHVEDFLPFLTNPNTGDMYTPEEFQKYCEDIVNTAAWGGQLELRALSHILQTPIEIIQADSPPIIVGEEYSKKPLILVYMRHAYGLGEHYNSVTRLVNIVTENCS
Summary of the method: (§1)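 Lysate from HEK293T cells, 495 µg per sample in Tris/CHAPS/IGEPAL buffer with protease inhibitors, was treated for 3 h in triplicate with fragment at 200 µM or vehicle. Biotin-Ahx-Ub-VS was next added at 0.5 µM final for 1 h. The labelled DUBs were enriched with NeutrAvidin, digested with LysC and trypsin, and run by diaPASEF LC-MS/MS, with values given as average log2 fragment/vehicle ratios by unpaired t-test on global-median-normalised Spectronaut quantities of proteins with ≥2 unique peptides.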

OTUD7B = molecular target: T2, OTUD7B (UniProt Q6GQQ9)
T2 sequence (whole entry): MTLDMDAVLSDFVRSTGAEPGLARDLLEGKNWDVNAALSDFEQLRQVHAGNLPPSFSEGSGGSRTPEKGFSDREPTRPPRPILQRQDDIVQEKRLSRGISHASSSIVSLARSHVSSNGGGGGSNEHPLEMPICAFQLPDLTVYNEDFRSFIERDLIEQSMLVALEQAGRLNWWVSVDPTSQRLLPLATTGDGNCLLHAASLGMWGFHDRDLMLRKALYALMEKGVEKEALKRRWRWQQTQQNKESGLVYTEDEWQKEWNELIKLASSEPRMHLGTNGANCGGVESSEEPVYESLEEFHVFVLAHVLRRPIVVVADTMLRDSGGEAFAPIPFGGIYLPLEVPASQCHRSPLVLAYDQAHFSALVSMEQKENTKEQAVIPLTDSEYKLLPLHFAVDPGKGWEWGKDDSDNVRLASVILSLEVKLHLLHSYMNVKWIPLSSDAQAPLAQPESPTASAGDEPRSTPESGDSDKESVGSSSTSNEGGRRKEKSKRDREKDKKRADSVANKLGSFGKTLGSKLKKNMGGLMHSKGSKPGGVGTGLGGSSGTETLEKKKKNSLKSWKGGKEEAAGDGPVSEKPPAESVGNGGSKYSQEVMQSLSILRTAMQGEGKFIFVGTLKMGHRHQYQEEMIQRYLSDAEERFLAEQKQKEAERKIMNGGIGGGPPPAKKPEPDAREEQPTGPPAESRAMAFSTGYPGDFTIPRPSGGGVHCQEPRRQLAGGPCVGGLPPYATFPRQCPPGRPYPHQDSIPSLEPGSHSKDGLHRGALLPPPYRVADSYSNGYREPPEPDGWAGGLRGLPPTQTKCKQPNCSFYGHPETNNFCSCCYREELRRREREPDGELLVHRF
Summary of the method: as §1

PRPF8 = PRPF8 (UniProt Q6P2Q9)
Summary of the method: as §1

PSMD7 = molecular target: T3, PSMD7 (UniProt P51665)
T3 sequence (whole entry): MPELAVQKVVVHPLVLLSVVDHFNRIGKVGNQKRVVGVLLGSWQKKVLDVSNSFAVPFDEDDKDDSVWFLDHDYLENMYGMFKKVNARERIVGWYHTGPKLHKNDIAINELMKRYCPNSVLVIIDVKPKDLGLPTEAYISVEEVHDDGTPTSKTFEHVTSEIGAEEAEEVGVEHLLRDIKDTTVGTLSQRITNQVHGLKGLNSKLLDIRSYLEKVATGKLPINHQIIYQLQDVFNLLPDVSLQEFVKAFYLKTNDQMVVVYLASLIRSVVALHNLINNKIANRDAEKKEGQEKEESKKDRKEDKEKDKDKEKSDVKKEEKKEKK
Summary of the method: as §1

UCHL1 = UCHL1 (UniProt P09936)
Summary of the method: as §1

UCHL3 = molecular target: T4, UCHL3 (UniProt P15374)
T4 sequence (whole entry): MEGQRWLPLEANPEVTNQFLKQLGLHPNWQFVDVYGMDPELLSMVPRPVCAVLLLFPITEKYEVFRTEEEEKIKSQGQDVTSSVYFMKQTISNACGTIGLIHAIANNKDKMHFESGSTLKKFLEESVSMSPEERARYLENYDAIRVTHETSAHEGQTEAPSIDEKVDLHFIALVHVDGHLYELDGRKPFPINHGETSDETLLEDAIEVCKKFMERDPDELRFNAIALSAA
Summary of the method: as §1

UCHL5 = molecular target: T5, UCHL5 (UniProt Q9Y5K5)
T5 sequence (whole entry): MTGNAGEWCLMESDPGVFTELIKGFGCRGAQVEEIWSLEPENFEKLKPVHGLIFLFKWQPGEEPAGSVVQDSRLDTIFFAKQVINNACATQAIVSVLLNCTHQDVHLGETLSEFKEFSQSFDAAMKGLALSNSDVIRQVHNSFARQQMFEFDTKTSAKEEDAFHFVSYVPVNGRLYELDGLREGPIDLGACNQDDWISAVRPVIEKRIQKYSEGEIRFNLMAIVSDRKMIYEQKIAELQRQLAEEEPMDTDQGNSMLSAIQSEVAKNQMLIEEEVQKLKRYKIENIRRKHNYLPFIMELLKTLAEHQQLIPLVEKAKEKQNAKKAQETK
Summary of the method: as §1

USP10 = USP10 (UniProt Q14694)
Summary of the method: as §1

USP15 = molecular target: T6, USP15 (UniProt Q9Y4E8)
T6 sequence (whole entry): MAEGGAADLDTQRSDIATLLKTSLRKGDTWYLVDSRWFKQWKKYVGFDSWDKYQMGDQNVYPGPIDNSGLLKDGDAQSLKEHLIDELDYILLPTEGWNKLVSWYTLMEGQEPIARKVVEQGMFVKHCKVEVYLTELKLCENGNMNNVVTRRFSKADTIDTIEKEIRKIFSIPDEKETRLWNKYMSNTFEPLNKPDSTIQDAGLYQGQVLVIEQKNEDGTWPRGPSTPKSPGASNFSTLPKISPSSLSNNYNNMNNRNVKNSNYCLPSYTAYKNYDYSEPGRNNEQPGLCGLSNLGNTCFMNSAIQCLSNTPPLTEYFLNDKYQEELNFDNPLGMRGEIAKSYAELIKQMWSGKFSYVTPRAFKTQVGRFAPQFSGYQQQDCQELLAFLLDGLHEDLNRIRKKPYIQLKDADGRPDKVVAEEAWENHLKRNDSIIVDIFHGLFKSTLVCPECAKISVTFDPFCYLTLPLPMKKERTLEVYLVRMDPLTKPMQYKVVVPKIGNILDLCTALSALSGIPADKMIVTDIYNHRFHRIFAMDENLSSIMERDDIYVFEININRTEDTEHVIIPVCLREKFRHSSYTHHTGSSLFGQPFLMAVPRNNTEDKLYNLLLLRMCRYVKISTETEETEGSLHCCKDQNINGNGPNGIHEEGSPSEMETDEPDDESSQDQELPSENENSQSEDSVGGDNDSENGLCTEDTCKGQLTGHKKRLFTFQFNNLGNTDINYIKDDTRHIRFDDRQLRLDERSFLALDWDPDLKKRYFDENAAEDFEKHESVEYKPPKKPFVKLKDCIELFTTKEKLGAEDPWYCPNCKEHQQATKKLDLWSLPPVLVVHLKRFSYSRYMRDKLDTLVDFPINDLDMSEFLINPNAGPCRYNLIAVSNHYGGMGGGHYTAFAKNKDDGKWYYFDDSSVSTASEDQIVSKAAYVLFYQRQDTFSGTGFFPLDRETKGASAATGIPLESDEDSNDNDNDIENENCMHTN
Summary of the method: as §1

USP16 = USP16 (UniProt Q9Y5T5)
Summary of the method: as §1

Measured: log2 ratio of Biotin-Ahx-Ub-VS probe labelling

Chain of UCHL1 (P09936 whole entry, looked up): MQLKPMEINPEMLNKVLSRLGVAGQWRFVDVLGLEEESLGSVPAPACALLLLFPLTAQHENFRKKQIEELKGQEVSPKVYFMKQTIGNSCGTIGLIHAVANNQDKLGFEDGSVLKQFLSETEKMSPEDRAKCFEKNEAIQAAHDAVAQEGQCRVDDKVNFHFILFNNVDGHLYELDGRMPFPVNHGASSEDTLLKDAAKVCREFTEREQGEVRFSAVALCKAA
Chain of USP10 (Q14694 whole entry): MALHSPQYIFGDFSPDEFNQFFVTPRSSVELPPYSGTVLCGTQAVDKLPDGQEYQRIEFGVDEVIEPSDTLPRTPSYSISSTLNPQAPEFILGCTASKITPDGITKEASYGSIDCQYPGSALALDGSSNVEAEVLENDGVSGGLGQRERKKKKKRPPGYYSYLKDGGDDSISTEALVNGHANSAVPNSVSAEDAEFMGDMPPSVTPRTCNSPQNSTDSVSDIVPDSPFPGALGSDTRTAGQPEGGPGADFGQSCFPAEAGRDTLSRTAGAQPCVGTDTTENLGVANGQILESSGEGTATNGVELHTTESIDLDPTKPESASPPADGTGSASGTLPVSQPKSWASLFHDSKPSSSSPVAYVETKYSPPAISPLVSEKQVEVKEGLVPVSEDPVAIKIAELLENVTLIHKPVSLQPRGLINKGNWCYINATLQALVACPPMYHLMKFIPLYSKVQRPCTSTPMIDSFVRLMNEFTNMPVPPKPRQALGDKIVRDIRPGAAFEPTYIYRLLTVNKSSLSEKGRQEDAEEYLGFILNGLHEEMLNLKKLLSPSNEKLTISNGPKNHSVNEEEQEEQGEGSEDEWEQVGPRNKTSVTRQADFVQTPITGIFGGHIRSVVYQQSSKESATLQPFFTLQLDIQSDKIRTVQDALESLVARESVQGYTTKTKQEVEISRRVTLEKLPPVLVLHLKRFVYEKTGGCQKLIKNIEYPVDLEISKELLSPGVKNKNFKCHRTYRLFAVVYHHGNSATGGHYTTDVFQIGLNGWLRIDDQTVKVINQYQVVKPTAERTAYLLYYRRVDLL
Chain of USP16 (Q9Y5T5 whole entry, looked up): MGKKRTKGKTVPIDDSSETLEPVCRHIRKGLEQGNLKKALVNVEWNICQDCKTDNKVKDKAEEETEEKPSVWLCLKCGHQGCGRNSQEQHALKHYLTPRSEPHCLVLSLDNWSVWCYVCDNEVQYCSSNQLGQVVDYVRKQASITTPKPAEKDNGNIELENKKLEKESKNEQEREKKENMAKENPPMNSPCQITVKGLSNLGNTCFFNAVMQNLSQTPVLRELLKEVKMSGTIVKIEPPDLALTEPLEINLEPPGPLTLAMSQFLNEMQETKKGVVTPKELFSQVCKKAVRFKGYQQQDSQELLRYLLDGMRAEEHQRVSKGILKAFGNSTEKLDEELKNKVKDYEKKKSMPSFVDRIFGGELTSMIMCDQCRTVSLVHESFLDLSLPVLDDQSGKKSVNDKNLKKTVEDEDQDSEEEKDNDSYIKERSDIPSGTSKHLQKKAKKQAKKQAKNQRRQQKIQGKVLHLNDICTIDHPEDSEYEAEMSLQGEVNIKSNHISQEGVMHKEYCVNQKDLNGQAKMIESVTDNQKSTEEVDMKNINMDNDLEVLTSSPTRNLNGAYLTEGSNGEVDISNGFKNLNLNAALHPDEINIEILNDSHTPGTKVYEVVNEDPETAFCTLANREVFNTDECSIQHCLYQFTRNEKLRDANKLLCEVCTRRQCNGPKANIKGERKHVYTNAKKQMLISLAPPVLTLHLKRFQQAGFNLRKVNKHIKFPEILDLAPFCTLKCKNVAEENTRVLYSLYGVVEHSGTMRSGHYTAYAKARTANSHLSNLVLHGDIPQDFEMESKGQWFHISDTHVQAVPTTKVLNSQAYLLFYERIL

Cc1ncsc1CCNC(=O)CCl
inactive: OTUD6B 0.143 | OTUD7B -0.157 | PRPF8 0.116 | PSMD7 0.433 | UCHL3 0.292 | UCHL5 -0.131 | USP10 0.0995 | USP15 0.22 | USP16 0.106
active: UCHL1 -1.31
